Assay results reported in PubChem BioAssay (EPA / NIEHS).
Records with an inconclusive call do not appear. Activity calls are given as the source filed them. The calls were made as follows, unless noted: active = hit-call score of the fitted dose curve at least 0.9, where 1 is the maximum; inconclusive = response in the unintended direction; inactive = score below 0.9.

Columns and labels:
[1] = TOX21_p53_BLA_p3_viability: Viability Assessment in the Tox21 HCT-116 p53 Agonism Beta-lactamase Assay, Phase 3 (AID 2283593);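 also: cells exposed to compound for 16 h before reading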
Procedure, shortened: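 HCT-116 cells (4000/well) rested 5 h at 37C, then got DMSO compounds by pin tool (217-fold dilution) for 16 h at 37C, 5% CO2. After the bla read, CellTiter-Glo was added and luminescence read at 30 min, room temperature.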

[2] = TOX21_p53_BLA_p4_viability: Viability Assessment in the Tox21 HCT-116 p53 Agonism Beta-lactamase Assay, Phase 4 (AID 2283597);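 also: hits lower the luminescence signal meaning cytotoxicity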
Procedure, shortened: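 Cells plated, 5 h pre-incubation; DMSO compounds pinned (217-fold dilution); 16 h, 37C/5% CO2; CCF4-AM 2 h RT; CellTiter-Glo 30 min RT; luminescence read.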

[3] = biological target: Cellular tumor antigen p53 (Homo sapiens) (UniProt P04637); assay: TOX21_p53_BLA_p5_ratio: Tox21 HCT-116 p53 Agonism Beta-lactamase Assay, Ratio, Phase 5 (AID 2283599)
Sequence of Cellular tumor antigen p53 (Homo sapiens) (P04637 whole entry, looked up): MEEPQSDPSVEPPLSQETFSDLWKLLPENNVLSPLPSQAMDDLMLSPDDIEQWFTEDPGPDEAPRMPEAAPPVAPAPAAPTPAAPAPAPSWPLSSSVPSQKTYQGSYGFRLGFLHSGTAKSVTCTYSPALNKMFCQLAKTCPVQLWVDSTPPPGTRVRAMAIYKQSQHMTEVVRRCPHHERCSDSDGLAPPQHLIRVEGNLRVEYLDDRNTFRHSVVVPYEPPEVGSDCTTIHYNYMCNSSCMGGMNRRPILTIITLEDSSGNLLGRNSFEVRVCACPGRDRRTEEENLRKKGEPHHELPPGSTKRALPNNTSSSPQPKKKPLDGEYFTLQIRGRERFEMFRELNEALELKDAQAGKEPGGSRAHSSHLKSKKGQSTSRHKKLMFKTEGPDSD
Procedure, shortened: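 HCT-116 cells carrying a p53-inducible beta-lactamase reporter were seeded at 4000 cells/well and dosed after 5 h with compound in DMSO (217-fold dilution). After 16 h at 37C, CCF4-AM substrate was added for 2 h, and the 460/530 nm emission ratio was scored as gain-of-signal versus DMSO.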

[4] = biological target: Cellular tumor antigen p53 (Homo sapiens) (UniProt P04637); assay: TOX21_p53_BLA_p4_ratio: Tox21 HCT-116 p53 Agonism Beta-lactamase Assay, Ratio, Phase 4 (AID 2283601)
Procedure, shortened: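 HCT116 cells carrying an inducible beta-lactamase reporter were plated at 4000 cells/well, rested 5 h, then exposed to compounds in DMSO (217-fold dilution) for 16 h at 37C. CCF4-AM substrate was loaded 2 h at room temperature; 460/530 nm emission ratio scored gain-of-signal versus DMSO.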

[5] = biological target: Cellular tumor antigen p53 (Homo sapiens) (UniProt P04637); assay: TOX21_p53_BLA_p3_ratio: Tox21 HCT-116 p53 Agonism Beta-lactamase Assay, Ratio, Phase 3 (AID 2283596)
Procedure, shortened: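 HCT116 p53-bla cells (4000/well) given compound in DMSO (217-fold dilution) after 5 h, incubated 16 h at 37C. CCF4-AM substrate 2 h at room temperature; 460/530 nm emission ratio, gain fitted against DMSO.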

[6] = CCTE_Deisenroth_AIME_96WELL_CTox_Active: Cytotoxicity Assessment (CTOX) in CCTE's 96-well Estrogen Receptor Transactivation Assay with AIME metabolic competence (metabolism positive), Deisenroth Lab (AID 2284028)
Procedure, shortened: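 Chemicals (0.002–200 uM) were first incubated 2 h with alginate-immobilized phenobarbital/beta-naphthoflavone-induced male rat liver S9; conditioned medium then went onto VM7Luc4E2 cells for 24 h, with viability read by protease-substrate fluorescence, fitted bidirectionally.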

[7] = CCTE_Deisenroth_AIME_96WELL_CTox_Inactive: Cytotoxicity Assessment (CTOX) in CCTE's 96-well Estrogen Receptor Transactivation Assay without AIME metabolic competence (metabolism negative), Deisenroth Lab (AID 2284029)
Procedure, shortened: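 Chemicals (0.002 - 200 uM, 10 points) incubated 2 h with alginate-water microspheres (no S9), then medium moved onto VM7Luc4E2 cells for 24 h. Viability by protease-substrate cleavage to fluorescent probe; bidirectional fitting.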

[8] = CCTE_Shafer_MEA_dev_firing_rate_mean: CCTE's Neural Network Formation Assay for Mean Firing Rate, Shafer Lab (AID 2284031; active = hit-call score of the fitted dose curve at least 0.9, where 1 is the maximum; inactive = score below 0.9)
Procedure, shortened: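 Primary rat cortical neurons on 48-well MEA plates, exposed from plating day 0 with dosing renewed on DIV 5 and 9. Mean well firing rate over active electrodes, recorded days 5, 7, 9, 12, summarised as trapezoidal AUC.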

[9] = CCTE_Shafer_MEA_dev_per_burst_spike_percent: CCTE's Neural Network Formation Assay for Percent of Spikes in a Burst, Shafer Lab (AID 2284032; active = hit-call score of the fitted dose curve at least 0.9, where 1 is the maximum; inactive = score below 0.9)
Procedure, shortened: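 Rat primary cortical neurons on 16-electrode MEA wells, dosed from plating day 0 for 12 days with renewal on DIV 5 and 9; spikes-in-bursts percentage averaged over bursting electrodes, collapsed as AUC across days 5, 7, 9, 12; loss direction versus DMSO.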

[10] = CCTE_Shafer_MEA_dev_active_electrodes_number: CCTE's Neural Network Formation Assay for Number of Active Electrodes, Shafer Lab (AID 2284040)
Procedure, shortened: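 Primary rat cortical neurons on 16-electrode MEA wells, exposed from day 0 through day 12 with compound renewed at DIV 5 and 9 feeds. Active electrodes (mean firing ≥5 spikes/min) counted at DIV 5, 7, 9, 12; trapezoidal AUC across days, loss-of-signal versus DMSO.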

[11] = CCTE_Shafer_MEA_dev_burst_rate: CCTE's Neural Network Formation Assay for Burst Rate, Shafer Lab (AID 2284042; active = hit-call score of the fitted dose curve at least 0.9, where 1 is the maximum; inactive = score below 0.9)
Procedure, shortened: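 Primary rat cortical neurons on PEI-coated 48-well MEA plates (laminin added with cells at plating) (16 electrodes/well), exposed from plating to day 12, dosing renewed at DIV 5 and 9. Burst rate averaged over active electrodes, recorded DIV 5, 7, 9, 12, summarized as AUC; loss versus DMSO.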

[12] = CCTE_Shafer_MEA_dev_bursting_electrodes_number: CCTE's Neural Network Formation Assay for Number of Bursting Electrodes, Shafer Lab (AID 2284043)
Procedure, shortened: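 Primary rat cortical neurons were cultured on PEI-coated 48-well MEA plates (16 electrodes/well) and exposed from plating through day 12, with compound renewed at feeds on DIV 5 and 9. Electrodes bursting ≥1 per 2 min were counted on DIV 5, 7, 9, 12; trapezoidal AUC taken.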

[13] = CCTE_Shafer_MEA_dev_per_burst_interspike_interval: CCTE's Neural Network Formation Assay for Burst Interspike Interval, Shafer Lab (AID 2284044; active = hit-call score of the fitted dose curve at least 0.9, where 1 is the maximum; inactive = score below 0.9;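 also: mean spike spacing inside bursts as AUC over recordings on days 5 7 9 12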)
Procedure, shortened: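 Neurons from rat cortex plated onto PEI-coated MEA wells with laminin […] at 1.5 x 10^5 cells/well, then treated from day 0. Media and compound fully replaced on DIV 5 and 9. Extracellular spontaneous firing recorded four times; interspike interval per burst summarised as AUC.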

[14] = CCTE_Shafer_MEA_dev_burst_duration_mean: CCTE's Neural Network Formation Assay for Mean Burst Duration, Shafer Lab (AID 2284045; active = hit-call score of the fitted dose curve at least 0.9, where 1 is the maximum; inactive = score below 0.9)
Procedure, shortened: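 Primary rat cortical neurons on PEI-coated 16-electrode MEA wells, exposed from plating through day 12 with compound renewed at DIV 5 and 9; spontaneous activity recorded days 5, 7, 9, 12. Well-mean burst duration collapsed as trapezoidal AUC, fitted for loss versus DMSO.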

[15] = CCTE_Shafer_MEA_dev_interburst_interval_mean: CCTE's Neural Network Formation Assay for Mean Interburst Interval, Shafer Lab (AID 2284046; active = hit-call score of the fitted dose curve at least 0.9, where 1 is the maximum; inactive = score below 0.9;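 also: well-mean interburst interval of bursting electrodes as AUC over four recording days; curve fitted for decrease in interburst interval relative to DMSO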)
Procedure, shortened: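 Recordings on days 5, 7, 9 and 12 give well-mean interburst interval across actively bursting electrodes, summarized as area under the curve. Cultures: rat cortical neurons, continuous exposure from day 0, compound renewed at feeds; decrease analyzed versus DMSO.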

[16] = CCTE_Shafer_MEA_dev_inter_network_spike_interval_mean: CCTE's Neural Network Formation Assay for Mean Inter-network Spike Interval, Shafer Lab (AID 2284047; active = hit-call score of the fitted dose curve at least 0.9, where 1 is the maximum; inactive = score below 0.9)
Procedure, shortened: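 Primary rat cortical neurons on 16-electrode MEA wells, exposed from plating day 0 through DIV 12, compound renewed at DIV 5 and 9 media changes. Mean interval between network-spike peaks recorded DIV 5, 7, 9, 12; collapsed as trapezoidal AUC, fitted downward versus DMSO.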

[17] = CCTE_Shafer_MEA_dev_network_spike_number: CCTE's Neural Network Formation Assay for Number of Network Spikes, Shafer Lab (AID 2284048; active = hit-call score of the fitted dose curve at least 0.9, where 1 is the maximum; inactive = score below 0.9;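 also: synchronized bursts across electrodes counted on days 5 7 9 12 and integrated as AUC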)
Procedure, shortened: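 Primary rat cortical neurons were seeded at 1.5 x 10^5 cells/well on PEI-coated 16-electrode MEA wells with laminin, exposed from plating day 0, compound renewed at DIV 5 and 9. Network spikes were recorded on days 5, 7, 9, 12 and summarized as trapezoidal AUC versus DMSO.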

[18] = CCTE_Shafer_MEA_dev_network_spike_peak: CCTE's Neural Network Formation Assay for Mean Number of Electrodes in Network Spike, Shafer Lab (AID 2284049; active = hit-call score of the fitted dose curve at least 0.9, where 1 is the maximum; inactive = score below 0.9)
Procedure, shortened: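 Continuous 12-day exposure of rat cortical cultures, starting at plating, on MEA plates. Endpoint: electrodes participating in network-spike peaks, AUC across DIV 5–12, DMSO as negative control.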

[19] = CCTE_Shafer_MEA_dev_spike_duration_mean: CCTE's Neural Network Formation Assay for Mean Spike Duration, Shafer Lab (AID 2284051; active = hit-call score of the fitted dose curve at least 0.9, where 1 is the maximum; inactive = score below 0.9;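 also: mean network spike duration pooled as area under curve over DIV 5 to 12 recordings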)
Procedure, shortened: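 Primary rat cortical neurons on 16-electrode MEA wells (PEI-coated, laminin in plating drop), exposed from plating through DIV 12 with compound renewed at DIV 5 and 9. Mean network-spike duration recorded DIV 5, 7, 9, 12; trapezoidal AUC across days, DMSO baseline.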

[20] = CCTE_Shafer_MEA_dev_per_network_spike_spike_number_mean: CCTE's Neural Network Formation Assay for Mean Number of Spikes in a Network Spike, Shafer Lab (AID 2284053; active = hit-call score of the fitted dose curve at least 0.9, where 1 is the maximum; inactive = score below 0.9)
Procedure, shortened: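 Primary rat cortical neurons on 48-well, 16-electrode MEA plates were exposed from plating to DIV 12, with dosing renewed on DIV 5 and 9. Spikes per network spike (0.05 s peak window) were recorded on DIV 5, 7, 9 and 12 and collapsed as trapezoidal AUC versus DMSO.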

[21] = CCTE_Shafer_MEA_dev_per_network_spike_spike_percent: CCTE's Neural Network Formation Assay for Percent of Spikes in a Network Spike, Shafer Lab (AID 2284054; active = hit-call score of the fitted dose curve at least 0.9, where 1 is the maximum; inactive = score below 0.9)
Procedure, shortened: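 Primary rat cortical neurons on 16-electrode MEA wells (PEI-coated, laminin at plating), exposed from day 0 with renewal at DIV 5 and 9; spikes within 0.05 s of network-spike peaks over total spikes, AUC across days 5, 7, 9, 12.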

[22] = CCTE_Shafer_MEA_dev_LDH: CCTE's Lactate Dehydrogenase Assay for Cytotoxicity in the Neural Network Formation Assay, Shafer Lab (AID 2284068);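 also: exposure for twelve days from plating with re-dosing on DIV 5 and 9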
Procedure, shortened: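 Primary rat cortical neurons were plated on PEI/laminin MEA plates and exposed from day 0 for twelve days, with compound renewed at DIV 5 and 9. Cytotoxicity was determined by spectrophotometric LDH assay relative to DMSO.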

[23] = CCTE_Shafer_MEA_dev_AB: CCTE's Alamar Blue Assay for Cytotoxicity in the Neural Network Formation Assay, Shafer Lab (AID 2284083);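 also: twelve days of exposure from plating with re-dosing on DIV 5 and 9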
Procedure, shortened: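 Primary rat cortical neurons on PEI-coated 48-well MEA plates, 1.5 x 10^5 cells/well in laminin drop; compound exposure from day 0 of plating for twelve days, renewed at medium changes on DIV 5 and 9. Viability read as resazurin reduction by fluorescence, relative to DMSO.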

[24] = CCTE_Shafer_MEA_dev_mutual_information_norm: CCTE's Neural Network Formation Assay for Mutual Information Normalization, Shafer Lab (AID 2284091; active = hit-call score of the fitted dose curve at least 0.9, where 1 is the maximum; inactive = score below 0.9)
Procedure, shortened: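 Rat cortical cultures, 48-well MEA, continuous exposure DIV 0–12 with full media/compound change DIV 5 and 9. Readout: inter-electrode mutual information, AxIS adaptive spike detection; AUC across DIV 5/7/9/12 recordings; DMSO baseline, negative fitting direction.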

[25] = TOX21_p53_BLA_p5_viability: Viability Assessment in the Tox21 HCT-116 p53 Agonism Beta-lactamase Assay, Phase 5 (AID 2283600)
Procedure, shortened: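 4000 cells/well; 5 h pre-incubation; DMSO compounds pin-transferred, 217-fold dilution; 16 h, 37C/5% CO2; CCF4-AM 2 h RT; CellTiter-Glo 30 min RT; luminescence.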

Measured: outcome

C=CCSSCCC
inactive: [1] | [2]

C=CCCCCCCCCCCC
inactive: [1] | [2] | [3] | [4]

CN1C(C(=O)Nc2ccccn2)C(=O)c2sc(Cl)cc2S1(=O)=O (centres undefined)
inactive: [1] | [2] | [3] | [4]

COc1ccc(CC2c3cc(OC)c(OC)cc3CC[N+]2(C)CCC(=O)OCCCCCOC(=O)CC[N+]2(C)CCc3cc(OC)c(OC)cc3C2Cc2ccc(OC)c(OC)c2)cc1OC (centres undefined)
inactive: [1] | [2]

Cc1c(O)cc2c(c1C)O[C@](C)(CCC[C@H](C)CCC[C@H](C)CCCC(C)C)CC2
inactive: [1] | [2] | [3] | [4]

CC(CC(=O)O)CC(C)(C)C (centres undefined)
inactive: [1] | [2]

c1ccc2c(c1)ccc1c3ccccc3ccc21
inactive: [1] | [5] | [3] | [4] | [6] | [7] | [8] | [9] | [10] | [11] | [12] | [13] | [14] | [15] | [16] | [17] | [18] | [19] | [20] | [21] | [22] | [23] | [24]

Cn1cnc2ncnc(N)c21
inactive: [1] | [5] | [3] | [25] | [4]

COC(=O)[C@@H](N)Cc1ccc(O)c(O)c1
inactive: [1] | [3]

CC(O)CCCCn1c(=O)c2c(ncn2C)n(C)c1=O (centres undefined)
inactive: [1] | [5] | [3] | [4]

CCOC(=O)C(C)(C)C
inactive: [1] | [3] | [25] | [4]

O=P(O)(O)OP(=O)(O)OP(=O)(O)O
inactive: [1] | [5] | [25] | [4]

CC(=O)OCC(=O)[C@@]1(O)CC[C@H]2[C@@H]3C[C@H](C)C4=CC(=O)C=C[C@]4(C)[C@H]3[C@@H](O)C[C@@]21C
inactive: [1] | [2] | [3] | [4]

CCc1ccc(Br)cc1
inactive: [1] | [2] | [4]

COc1ccc(C)cc1[N+](=O)[O-]
inactive: [1] | [3]
